Screens (PubChem BioAssay)
In the library only some 1.9% were active in any assay of this set; here they are far more common.
PGE2 EP2 inh: inhibitors of human EP2 prostaglandin E2 receptor | P43116 | C6 glioma cells expressing human EP2, cAMP TR-FRET; cells stimulated with saturating PGE2 | inhibition, % at 25 µM | actives 0.52% (n = 260,000);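 active = percent inhibition above 40 after rounding to a whole number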;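 also: rat C6 glioma host cells with rolipram phosphodiesterase inhibitor present; the protocol text gives 20 µM as final concentration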
Pf gamet viab: P. falciparum stage V gametocyte viability inhibition. P. falciparum stage V gametocytes, ATP luminescence, 24 h. inhibition, % at 10.9 µM. actives 0.065% (n = 150,000). AID 743093;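 active = inhibition above the mean plus 3 SD of compounds within the control limits, set per campaign, cut at about 38% in these data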;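 also: 0% = DMSO wells and 100% = medium only without gametocytes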
EP2 modulator: EP2 receptor (human) modulation; EP2-expressing cells, cAMP HTRF FRET, PGE2 co-stimulation; induction, % at 25 µM; P43116; actives 0.83% (n = 260,000); AID 940;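 active = compounds whose cAMP rise, as percent of the full-agonist control response, exceeds 60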;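 also: rat C6 glioma line stably carrying human EP2 under a CMV promoter; the protocol text gives 20 µM as final concentration; 100% = response of wells given 1 µM PGE2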
S1P4 agonist: activates the human S1P4 receptor; actives 0.35% (n = 220,000); O95977; S1P4-expressing cell line, agonist reporter assay; activation, % at 4.98 µM; in the data active = activation above about 11%;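 also: 0% = DMSO vehicle and 100% = reference agonist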
Target sequence (O95977 whole entry, looked up): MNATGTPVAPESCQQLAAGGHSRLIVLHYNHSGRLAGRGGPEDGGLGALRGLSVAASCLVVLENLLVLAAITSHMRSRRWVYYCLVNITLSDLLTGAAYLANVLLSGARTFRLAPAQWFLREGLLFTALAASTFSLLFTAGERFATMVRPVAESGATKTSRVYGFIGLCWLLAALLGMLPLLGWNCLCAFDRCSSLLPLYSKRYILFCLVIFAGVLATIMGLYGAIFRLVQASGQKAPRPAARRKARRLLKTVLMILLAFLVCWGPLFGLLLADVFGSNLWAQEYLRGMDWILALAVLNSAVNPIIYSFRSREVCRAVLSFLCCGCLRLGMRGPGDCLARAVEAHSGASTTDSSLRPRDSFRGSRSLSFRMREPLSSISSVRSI
S1P4 antagonist: human S1P4 receptor antagonism | inhibition, % at 4.98 µM | actives 0.26% (n = 220,000) | S1P4-expressing cells, antagonist mode, reporter read-out | O95977; in the data active = inhibition above about 29%;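 also: 0% = wells stimulated with agonist and 100% = vehicle wells without agonist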
S1P3 antag: S1P3 (human) receptor antagonism | Q99500 | CHO S1P3 NFAT-BLA reporter, FRET fluorescence, antagonist mode | inhibition, % at 4.98 µM | actives 0.27% (n = 170,000) | AID 485;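 active = inhibition above the plate cutoff, the mean inhibition of test wells on that plate plus 3 SD, cut at about 28% in these data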;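 also: cells challenged with S1P at its EC80 of 0.8 µM; blue over green emission ratio from cleaved BLA substrate after 4 h stimulation; 0% = S1P-stimulated wells and 100% = unstimulated DMSO-only wells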
EP2 cAMP induct: human EP2 receptor cAMP induction, negative in counter-screens; shares compounds with EP2 modulator; actives 47% (n = 1,300); calls only at 20 µM (by protocol); C6 glioma EP2 cells, cAMP HTRF induction; plus low (about EC15) PGE2 agonist;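 active = cAMP induction above 50% in the main assay while under 30% in all four parallel counter assays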;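 also: rat C6 glioma cells stably expressing human EP2 receptor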
Active calls of the source: *; ! = not confirmed by another sample.

What do the screens show for `C/C(CCc1oc2ccc(Cl)cc2c1-c1ccc(C)o1)=N\O`?
PGE2 EP2 inh: 6; EP2 modulator: 65*; S1P4 agonist: 0; S1P4 antagonist: 12; EP2 cAMP induct: active

How did CCOC(=O)Cc1csc(NC(=O)CSc2nc3cc4c(cc3cc2CC)OCCO4)n1 do in these assays?
PGE2 EP2 inh: 14; EP2 modulator: 23

What do the screens show for `O=C(O)c1oc(C(=O)O)c(C(=O)O)c1C(=O)O`?
PGE2 EP2 inh: 11; EP2 modulator: 57; EP2 cAMP induct: inactive

What do the screens show for `CCc1nnc(NS(=O)(=O)c2ccc(NC(=S)NC(=O)c3ccccc3)cc2)s1`?
PGE2 EP2 inh: 21; Pf gamet viab: 8; EP2 modulator: -114; S1P4 agonist: 1; S1P4 antagonist: -28; S1P3 antag: -8

How did CC(NC(c1ccccc1)c1ccccc1)C(=O)N1CCCc2ccccc21 (stereo not drawn) do in these assays?
PGE2 EP2 inh: 8; EP2 modulator: 66*; S1P4 agonist: 0; S1P4 antagonist: 3; S1P3 antag: -8; EP2 cAMP induct: inactive

Results for CCC1Oc2nc(SC)nnc2-c2ccccc2N1C(=O)c1ccccc1 (stereo not drawn) ?
PGE2 EP2 inh: 13; EP2 modulator: -4; S1P4 agonist: -2; S1P4 antagonist: 10; S1P3 antag: -14

What do the screens show for `Cc1cc(C(=O)CN2C(=O)NC3(CCCC3)C2=O)c(C)n1-c1ccc2c(c1)OCO2`?
PGE2 EP2 inh: 6; EP2 modulator: -12; S1P4 agonist: 1; S1P4 antagonist: -2; S1P3 antag: -18

Results for CCOC(=O)CCN(Cc1cccs1)S(=O)(=O)c1ccc(F)cc1 ?
PGE2 EP2 inh: 5; Pf gamet viab: -15; EP2 modulator: 43; S1P4 agonist: 3; S1P4 antagonist: -12

What do the screens show for `CCn1nc(C)c(CN(Cc2ccc(C)o2)C2CC(C)(C)NC(C)(C)C2)c1C`?
PGE2 EP2 inh: 6; EP2 modulator: -3

What do the screens show for `COc1ccc2c(-c3ccccc3)cc(SCC(=O)NC(N)=O)nc2c1`?
PGE2 EP2 inh: 12; EP2 modulator: 20; S1P4 agonist: 1; S1P4 antagonist: -25; S1P3 antag: -11

What do the screens show for `O=c1c2ccccc2n(Cc2ccc(Cl)cc2)c(=O)n1Cc1ccco1`?
PGE2 EP2 inh: 4; Pf gamet viab: 17; EP2 modulator: 51; S1P4 agonist: 0; S1P4 antagonist: -7; S1P3 antag: 7; EP2 cAMP induct: active

Results for CC(C)(C)NC(=O)/C(=C/c1ccco1)c1ccccc1 ?
PGE2 EP2 inh: 5; EP2 modulator: 16; S1P4 agonist: -3; S1P4 antagonist: -15

What do the screens show for `O=C(O)/C=C/C(O)c1ccc(Cl)cc1` (stereo not drawn)?
PGE2 EP2 inh: 13; EP2 modulator: 79*; EP2 cAMP induct: inactive

How did CC(=O)Nc1ccc(NC(=O)CSc2cc(C)c3ccc(C)c(C)c3n2)cc1 do in these assays?
PGE2 EP2 inh: 12; EP2 modulator: -10

Results for CCN1CCN(Cc2nc3c(c(=O)[nH]c(=O)n3C)n2Cc2ccccc2Cl)CC1 ?
PGE2 EP2 inh: 10; S1P4 agonist: -3; S1P4 antagonist: 1; S1P3 antag: -17

Results for O=C(O)c1cc2cc(F)ccc2[nH]1 ?
PGE2 EP2 inh: 12; EP2 modulator: 113*!; S1P4 agonist: 2; S1P4 antagonist: -4; S1P3 antag: -17; EP2 cAMP induct: inactive

Results for CCn1c(Cc2ccccc2)nnc1SCC(=O)N1CCCCC1C (stereo not drawn) ?
PGE2 EP2 inh: 9; EP2 modulator: -16

What do the screens show for `O=C(CNCc1ccccc1Cl)Nc1ccccc1N1CCCCC1`?
PGE2 EP2 inh: 2; Pf gamet viab: 1; EP2 modulator: 75*; S1P4 agonist: 1; S1P4 antagonist: -3; S1P3 antag: 5; EP2 cAMP induct: active

How did CSc1nnc(-c2cc3c(s2)-c2ccccc2CC3)o1 do in these assays?
PGE2 EP2 inh: 10; Pf gamet viab: 18; EP2 modulator: 76*; S1P4 agonist: -1; S1P4 antagonist: -17; EP2 cAMP induct: active
